Values without a mark were called inactive. No rule for the calls is given here.
Molecular target: Pantothenate synthetase (Mycobacterium tuberculosis (strain ATCC 25618 / H37Rv)) (UniProt P9WIL5)
Assay: Recombinant Mtb pantothenate synthetase (PanC) inhibitors, coupled enzyme, confirmatory (AID 375);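 also: 0% = full reaction with vehicle and 100% = no enzyme background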
Conditions: coupled enzyme assay; at 10 µM, hits give high values

Sequence of Pantothenate synthetase (Mycobacterium tuberculosis (strain ATCC 25618 / H37Rv)) (P9WIL5 whole entry, looked up): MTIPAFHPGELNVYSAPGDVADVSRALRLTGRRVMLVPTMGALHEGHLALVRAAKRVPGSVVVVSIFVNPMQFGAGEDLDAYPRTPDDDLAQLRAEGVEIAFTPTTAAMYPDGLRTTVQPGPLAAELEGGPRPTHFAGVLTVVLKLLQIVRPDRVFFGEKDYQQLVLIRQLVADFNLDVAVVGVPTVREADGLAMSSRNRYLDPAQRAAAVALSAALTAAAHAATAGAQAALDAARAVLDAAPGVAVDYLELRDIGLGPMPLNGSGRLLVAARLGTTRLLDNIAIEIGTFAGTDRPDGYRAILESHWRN

Compound | inhibition [%]
CCOc1ccccc1C1CC(=O)NC(SCC)=C1C#N (stereo not given) | 0
CC1CCN(Cc2nc3c(c(=O)n(C)c(=O)n3C)n2Cc2cccc3ccccc23)CC1 | 0
CCOC(=O)C(CC)n1nc(C)n2c(cc3sccc32)c1=O (stereo not given) | 4
CN(Cc1ccccc1)C(=O)c1cc(-c2ccc(Br)cc2)on1 | 0
CCC(=O)N1Cc2ccccc2-c2ccccc2C1=O | 0
O=C(NC1CCCC1)C(c1cccs1)N(C(=O)c1ccno1)c1ccccc1 (stereo not given) | 9
CCOC(=O)C1CCN(CC(=O)c2c(C)[nH]c3ccccc23)CC1 | 1
COc1ccc(N(CC(=O)Nc2ccc3c(c2)OCCO3)S(=O)(=O)c2cccnc2)cc1 | 0
CC(=O)N1CCc2cc(S(=O)(=O)NCCC(=O)NC3CCCc4ccccc43)ccc21 (stereo not given) | 0
Cc1cc(C)nc(N2CCC(C(=O)NC3CCCCCC3)CC2)n1 | 1
OCCN(CCO)c1nc(N2CCCCC2)c2nc(N(CCO)CCO)nc(N3CCCCC3)c2n1 | 0
CCN(CCCCOC(=O)c1ccc(OC)c(OC)c1)C(C)Cc1ccc(OC)cc1 (stereo not given) | 9
COC(=O)CC1C(=O)NCCN1C(=O)NC1CCCCC1 (stereo not given) | 1
CN(CC(=O)Nc1nccs1)S(=O)(=O)c1ccc(F)cc1 | 0
CN(CC(=O)Nc1ccncc1)S(=O)(=O)c1ccccc1 | 10
Cc1ccc(NC(=O)CSc2nnc(-c3ccccn3)n2C)cc1 | 1
Cc1ccccc1N1C(N)=NC(N)=NC1(C)C | 0
O=C(Cn1c(=O)n(Cc2ccc3c(c2)OCO3)c(=O)c2ccccc21)N1CCCc2ccccc21 | 0
NC(=O)C1CCN(C(=O)c2cc3n(n2)C(C(F)(F)F)CC(c2ccco2)N3)CC1 (stereo not given) | 0
CCCC(CCC)C(=O)OC1C[C@H]2CC[C@@H](C1)[N+]2(C)C (stereo not given in full) | 0

Compound | inhibition [%]
CC(=O)Nc1ccc(S(=O)(=O)NCc2cn3c(C)csc3n2)cc1 | 0
CCOC(=O)c1cc2sc(C)cc2n1CC(=O)Nc1cccc(C)c1C | 0
CC(C)c1nc(NCC2CCCO2)c(C#N)c2c1COC(C)(C)C2 (stereo not given) | 3
COc1ccc(/C=N/n2c(=O)[nH]c3c([nH]c4ccc(C)cc43)c2=O)cc1CN1CCOCC1 | 2
O=C(Cn1nc(-c2ccc(Cl)cc2)ccc1=O)NCCCN1CCN(Cc2ccccc2)CC1 | 2
O=C(NCc1ccco1)c1cccc(S(=O)(=O)N2CCCCC2)c1 | 0
CCOc1ccc(C(=O)N2CCN(C(=O)c3ccco3)CC2)cc1OCC | 1
O=C(NCC(=O)N(c1ccc2c(c1)OCCO2)C(C(=O)NC1CCCC1)c1ccco1)c1ccco1 (stereo not given) | 6
O=C(Nc1ccccc1)N(Cc1cccnc1)Cc1ccco1 | 0
Cc1cc2oc(C(=O)NC3CCS(=O)(=O)C3)c(C)c2cc1C (stereo not given) | 0
COc1ccc(N2CCN(C(=O)CSc3ccccc3)CC2)cc1 | 6
Cn1cc(Cl)c(C(=O)N(Cc2ccccc2)c2ccccn2)n1 | 0
COc1ccc(CN2C(=O)CN=C2Nc2ccc(C)cc2C)cc1 | 6
COC(=O)c1ccc(C2CC(=O)Nc3cc(OC)c(OC)c(OC)c32)cc1 (stereo not given) | 0
CCN(c1cccc(C(F)(F)F)c1)S(=O)(=O)c1ccc2c(c1)CCN2C(=O)C1CC1 | 3
N#CC1=C(N)N(c2ccccc2)C(c2ccccc2)C1(C#N)C#N (stereo not given) | 0
O=C(CCS(=O)(=O)c1cccc2nonc12)Nc1cccc2c1CCCC2 | 1
CC(=O)Nc1ccc(S(=O)(=O)N2CCSC2c2ccccc2)cc1 (stereo not given) | 7
COc1ccc(-n2c(N)c(C(=O)NCc3ccco3)c3nc4ccccc4nc32)c(OC)c1 | 4
CCC(Sc1nc2n[nH]c(C)c2c(=N)n1-c1cc(Cl)ccc1C)C(=O)N1CCOCC1 (stereo not given) | 0

From PubChem BioAssay
